The record followed here is PubChem BioAssay (NCI).

This is part of a sample that, as a whole, favours compounds with a hit. Of some 79,000 tested, about 15% had one in any assay. A number with no mark means an inactive call. Calls of active or inactive are those of the source. Cut-off read from the data, not from the text of the source: active = growth inhibition above about 70%; inactive = the rest.

A short description of assay [1]: NCI Yeast Anticancer Drug Screen. Data for the rad50 strain (AID 155).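 Note: 0% = growth of vehicle-only cultures of the same strain.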 To be noted: S. cerevisiae rad50 strain growth inhibition; at 50.0 µM; hits give high values. In a few lines: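 Genetically altered yeast (DNA repair pathway); compound treatment; growth inhibition vs vehicle ctrl.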
Assay [2] in a line: NCI Yeast Anticancer Drug Screen. Data for the mec2-1 strain (AID 157). As to conditions: S. cerevisiae mec2-1 strain, at 50.0 µM, hits give high values. The gist of the method: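 Vehicle-treated cultures served as reference for growth inhibition of compound-exposed mec2-1 yeast.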
Assay [3] in a line: NCI Yeast Anticancer Drug Screen. Data for the sgs1 mgt1 strain (AID 161).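 Note: 0% = growth of cultures given vehicle only.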 As to conditions: S. cerevisiae sgs1 mgt1 strain, at 50.0 µM, hits give high values. The gist of the method:
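Read-out: growth inhibition vs vehicle controls. Cells: mutant yeast strain deficient in DNA damage repair.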

Assay [4] in a line: NCI Yeast Anticancer Drug Screen. Data for the cln2 rad14 strain (AID 165).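 Note: 0% = growth equal to vehicle treated cultures.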 To be noted: S. cerevisiae cln2 rad14 strain, at 50.0 µM, hits give high values. In a few lines: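 Each compound was tested on cln2 rad14 yeast. Inhibition of growth was calculated against vehicle-exposed controls.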
Assay [5] is described as follows: NCI Yeast Anticancer Drug Screen. Data for the bub3 strain (AID 167). As to conditions: S. cerevisiae bub3 mutant strain, at 50.0 µM, hits give high values. The gist of the method:
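Yeast carrying a defined mutation is treated with each compound, and growth is compared with that of vehicle-exposed cells to give inhibition.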

Assay [6] can be described thus: NCI Yeast Anticancer Drug Screen. Data for the mlh1 rad18 strain (AID 175). To be noted: S. cerevisiae mlh1 rad18 strain growth inhibition; at 50.0 µM; hits give high values. In a few lines: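 Vehicle-treated cultures served as the reference for growth inhibition in a yeast strain carrying DNA damage repair alterations exposed to each compound.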

In the case of `O=C(c1ccccc1)C(C(c1ccc(Cl)cc1)N1CCOCC1)N1CCOCC1` (stereo not given), the growth inhibition in assay [1] is 5.15%; in assay [2] it was 2.75%; in assay [3], 16.8%; in assay [4], 19.9%; in assay [5] it was 10.7%; in assay [6], 7.65%.

As to `O=C(Nc1ccc(C(=O)CCl)cc1)Nc1ccc(C(=O)CCl)cc1`, the growth inhibition was 8.65% in assay [1]; 14.1% in assay [2]; 20.2% in assay [3]; 0.35% in assay [4]; 12.9% in assay [5]; 14.6% in assay [6].

Take `CSc1nc(C)c(Br)c(=O)n1C1OC(COC(C)=O)C(OC(C)=O)C(OC(C)=O)C1OC(C)=O` (stereo not given): the growth inhibition in assay [1] was -1.2%; in assay [2], -7.5%; in assay [3], -13.1%; in assay [4] it was 22.2%; in assay [5], -19.9%; in assay [6], 1.35%.

As for `CC1=Nc2nc(=N)nc3cccc(n23)N1`, the growth inhibition in assay [1] was -3.55%; in assay [2], -6.55%; in assay [3], -7%; in assay [4], -6%; in assay [5], -7.7%; in assay [6], 5.95%.

In the case of `CCC[CH2][Sn]([CH2]CCC)([O]C(=O)c1cccc(F)c1F)[O][Sn]([CH2]CCC)([CH2]CCC)[O]C(=O)c1cccc(F)c1F`, the growth inhibition in assay [1] was 89.4% (active); in assay [2], 91.5% (active); in assay [3], 91.2% (active); in assay [4], 88.5% (active); in assay [5] it was 90% (active); in assay [6], 86% (active).

On to `CCCCCCCCCCCCCCCC/C(=C\c1ccc2ccccc2c1)[N+](=O)[O-]`, for which the growth inhibition in assay [1] was -29.2%; in assay [2], -10.7%; in assay [3] it was -24.6%; in assay [4], -38.3%; in assay [5], -1.75%; in assay [6], -10%.

On to `O=C1CCCC1Sc1ccccn1` (stereo not given), for which the growth inhibition was -14.4% in assay [1]; -11.5% in assay [2]; -29.6% in assay [3]; -8.5% in assay [4]; -7.15% in assay [5]; -32.2% in assay [6].

As for `CCCCSc1ncnc2nc(C)[nH]c12`, the growth inhibition is -9.85% in assay [1]; -20.6% in assay [2]; -7.7% in assay [3]; -25.6% in assay [4]; -14% in assay [5]; -12.7% in assay [6].

For the molecule `Nc1c(S(=O)(=O)O)cc(Nc2cccc(S(=O)(=O)/C=C/S(=O)(=O)O)c2)c2c1C(=O)c1ccccc1C2=O`, the growth inhibition in assay [1] is 8.4%; in assay [2] it was -28.9%; in assay [3] it was -1.2%; in assay [4], -2.45%; in assay [5] it was 0.85%; in assay [6], -14.2%.

With `N#CCCNc1ccc2c(c1)Cc1ccccc1-2`, the growth inhibition was 1.65% in assay [1]; 3.4% in assay [2]; 18.6% in assay [3]; -14.2% in assay [4]; 12.4% in assay [5]; -27.5% in assay [6].

Turning to `O=C1NC(=O)C(=Nc2cccc3c(=O)[nH][nH]c(=O)c23)C(c2nc3ccccc3s2)C1=O` (stereo not given), the growth inhibition is 20.2% in assay [1]; -9.7% in assay [2]; -12.8% in assay [3]; 8.7% in assay [4]; -3.05% in assay [5]; 4.7% in assay [6].

With `COC(=O)CCC(CCC(=O)OC)([N+](=O)[O-])[N+](=O)[O-]`, the growth inhibition in assay [1] was 0.4%; in assay [2] it was -1.95%; in assay [3], 4.5%; in assay [4], -55.6%; in assay [5], 10.7%; in assay [6], 3.3%.

With `Cc1nc(N)c(N2CCN(CN)CC2)c(=O)[nH]1`, the growth inhibition in assay [1] was -35.2%; in assay [2], 7.1%; in assay [3], -5.85%; in assay [4], 21.6%; in assay [5], 25.9%; in assay [6], -38%.

For the molecule `C/C=C1\CN2CCc3c([nH]c4ccccc34)C2C=C1CCO` (stereo not given), the growth inhibition was -19.1% in assay [1]; -34.4% in assay [2]; -26.4% in assay [3]; -13.2% in assay [4]; -41.1% in assay [5]; -43.7% in assay [6].

Take `COc1c(OC(C)=O)c(OC(C)=O)cc2c1-c1ccc(OC)c(=O)cc1C(NC(C)=O)CC2` (stereo not given): the growth inhibition in assay [1] is 1.65%; in assay [2], -1.35%; in assay [3], 15.8%; in assay [4], 1.35%; in assay [5], -33.3%; in assay [6] it was 8.35%.

In the case of `NC(=O)Oc1cccc(OC(N)=O)c1`, the growth inhibition in assay [1] is 8.95%; in assay [2], -6.25%; in assay [3], 13.9%; in assay [4] it was 3.8%; in assay [5], 18.8%; in assay [6], 13.6%.

As for `CCCCCCCCC(Br)C(Br)CCCCCCCC(=O)N(CCCC)CCCC` (stereo not given), the growth inhibition in assay [1] is 36.9%; in assay [2], 10.6%; in assay [3], 2.05%; in assay [4] it was -5.45%; in assay [5], 13.8%; in assay [6] it was 8.3%.

In the case of `CCCn1c(=S)[nH]c2c(=O)n(C)c(=O)n(C)c21`, the growth inhibition in assay [1] was -3.55%; in assay [2] it was -8.9%; in assay [3] it was -0.45%; in assay [4] it was -17.8%; in assay [5] it was -4.85%; in assay [6] it was 5.65%.

Turning to `CO/C(=N\N=C\c1cccc(C(F)(F)F)c1)c1ccncc1`, the growth inhibition in assay [1] was 27.3%; in assay [2], 6.4%; in assay [3], -2.2%; in assay [4], -6.05%; in assay [5], 5.1%; in assay [6], 12.2%.

Consider `CNc1c(C)cc(C#N)cc1C`, for which the growth inhibition in assay [1] was 7.45%; in assay [2] it was 1.25%; in assay [3], -10.6%; in assay [4], 0.2%; in assay [5], -4.7%; in assay [6] it was -5.4%.
